Tb PGK inh: qHTS Assay to Find Inhibitors of Phosphoglycerate Kinase. Phosphoglycerate kinase, glycosomal (Trypanosoma brucei brucei), P07378. PGK/GAPDH coupled, Kinase-Glo luminescence, 60 min. Potency, µM (highest dose often 57.5 µM), for the others: at the top dose activity change, negative = inhibition, hits mostly inhibitors. 0.043% of 380,000 active. AID 602233, 2012; note: potency is the fitted concentration of half-maximal effect; nearly all actives have a fitted effect of over 60% in size
Target sequence (P07378 whole entry, looked up): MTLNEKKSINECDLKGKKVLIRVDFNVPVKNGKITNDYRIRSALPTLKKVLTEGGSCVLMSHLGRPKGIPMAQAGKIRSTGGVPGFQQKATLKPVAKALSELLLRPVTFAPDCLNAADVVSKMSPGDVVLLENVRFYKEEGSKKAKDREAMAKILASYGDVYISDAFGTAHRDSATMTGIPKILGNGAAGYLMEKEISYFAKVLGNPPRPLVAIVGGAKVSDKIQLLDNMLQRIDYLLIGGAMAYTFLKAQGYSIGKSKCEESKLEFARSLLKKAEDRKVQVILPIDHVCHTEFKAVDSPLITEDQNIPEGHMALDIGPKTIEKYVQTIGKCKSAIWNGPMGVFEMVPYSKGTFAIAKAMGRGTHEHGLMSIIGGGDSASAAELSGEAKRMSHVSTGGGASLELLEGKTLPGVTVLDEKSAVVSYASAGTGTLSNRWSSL
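Recombinant glycosomal PGK reaction used 1,3-bisphosphoglycerate generated in-well by GAPDH (100nM final) in 100mM TEA pH 7.6, 5mM MgCl2, 0.01% Tween-20. After 60 minutes at room temperature, ATP was read by Kinase-Glo Plus luminescence end-point.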
PI5P4Ka inh: qHTS for Inhibitors of phosphatidylinositol 5-phosphate 4-kinase (PI5P4K); Phosphatidylinositol 5-phosphate 4-kinase type-2 alpha (Homo sapiens), P48426; PI5P4Kalpha enzyme, ADP-Glo luminescence, 60 min; stronger effect = lower value; max response, %; 1.2% of 330,000 active; active = max response of -50% or lower; inconclusive = between -30% and -50%; inactive = -30% or higher; note: value at the top dose of about 77 µM
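Quantitative HTS of the MLSMR library against PI5P4Kalpha with substrate. ATP added last at 5 microM final; room temperature, 60 minutes. Remaining ATP depleted, ADP converted and read as luminescence.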
Pin1 inh: qHTS Assay to Find Inhibitors of Pin1 | 0.009% of 390,000 active | Pin1 FP peptide displacement, HiFluor488, 10 min | AID 504891, 2011 | Potency, µM (top dose mostly 115 µM), inactives show at the top dose activity, negative = inhibition, usual class: inhibitors; active = well fitted inhibition curve with a large enough effect in the polarisation, with a control signal flat, not every such curve was filed as active; inconclusive = small, poorly fitted or top-dose-only effect, or effect the other way, or a change in a side signal; inactive = no such curve, though single readings can be large or run the other way; the % refers to the polarisation; note: potency is the fitted concentration of half-maximal effect
Target sequence (Q13526 whole entry, looked up): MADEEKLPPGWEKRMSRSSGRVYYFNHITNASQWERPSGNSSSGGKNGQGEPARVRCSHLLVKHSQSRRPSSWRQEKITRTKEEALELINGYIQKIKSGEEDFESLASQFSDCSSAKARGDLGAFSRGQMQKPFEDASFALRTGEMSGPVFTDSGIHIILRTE
PI4K2A block: qHTS for small molecular inhibitors of PI4K2A. 0.13% of 420,000 active. purified PI4K2A, ADP-Glo luminescence, 1 h; stronger effect = lower value. activity change, negative = inhibition, % at 76.9 µM. Phosphatidylinositol 4-kinase type 2-alpha (Homo sapiens), Q9BTU6. AID 1346378, 2018; in the data active = activity change below about -50%; inconclusive = mostly about -30% to -49%;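 note: -100% = wells without enzyme as full effect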
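ADP-Glo luminescence measured ADP generated by PI4K2A enzyme (4 ug/mL before mixing) with 1.2 mM PI substrate (pre-mix) and 300 microM ATP (pre-mix). Tris pH7.5 buffer with MgCl2, Triton X-100; 1 h reaction at ambient temperature.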
Tb PFK inh: qHTS Assay to Find Inhibitors of T. brucei phosphofructokinase | 0.17% of 330,000 active | AID 485367, 2010 | Potency, µM (highest dose often 57.5 µM), inactives show top-dose activity, negative = inhibition, hits mostly inhibitors | ATP-dependent 6-phosphofructokinase (Trypanosoma brucei brucei), O15648 | T. brucei PFK, ADP-Glo luminescence;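 note: potency is the fitted concentration of half-maximal effect; 0% = uninhibited 1x PFK enzyme wells and -100% = no-enzyme wells; nearly all actives have a fitted effect of over 60% in size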
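Luminescent ADP detection (ADP-Glo, two-step: ATP depletion then ADP-to-ATP conversion for luciferase) reported PFK activity after 45 min room-temperature reaction of 1.25 nM enzyme with 0.5 mM F6P and 0.1 mM ATP at pH 8.0.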
Starred values were filed as active, the others as inactive. Many of the other results were omitted from the sample, so hits are more common in it than they were. Unless noted, calls come from the whole dose curve; as a rule, active = well fitted curve in the direction sought with a large enough effect; inconclusive = small, poorly fitted or top-dose-only effect, or another doubt; inactive = no such curve, though single readings can be large; an effect the other way counts as inactive or inconclusive. Unless noted, % is set by controls: 0 for no effect and ±100 for the full control effect.

O=C(O)c1ccc(N=NNc2cccc([N+](=O)[O-])c2)cc1 was read as Tb PGK inh -4%, PI5P4Ka inh -53*, Pin1 inh 1%, PI4K2A block -11 and Tb PFK inh -1%.
Screening O=C(O)C[C@@H]1C(=O)O[C@@H]2C(COC(=O)c3cc(O)c(O)c(O)c3)O[C@@H](OC(=O)c3cc(O)c(O)c(O)c3)[C@@H](OC(=O)c3cc(O)c(O)c4c3[C@H]1[C@H](O)C(=O)O4)[C@H]2OC(=O)c1cc(O)c(O)c(O)c1 (stereo not given in full) returned Tb PFK inh 1.5µM*.
`CN(Cc1cccs1)c1ncnc2ccc(-c3ccc4cnn(C)c4c3)cc12` gave Pin1 inh 7%.
Screening Cc1cccc(NC(=O)CSc2nnc(-c3ccco3)c(-c3ccco3)n2)c1 returned Tb PGK inh -6%, PI5P4Ka inh -61*, Pin1 inh inconclusive, PI4K2A block 0 and Tb PFK inh -18%.
Screening O=C1NC(=S)SC1=Cc1cc(Br)ccc1O returned Tb PGK inh -1%, PI5P4Ka inh -77*, Pin1 inh 13% and PI4K2A block -4.
`C/C(=C(\CCO)SS/C(CCO)=C(\C)N(C=O)Cc1cnc(C)nc1N)N(C=O)Cc1cnc(C)nc1N` gave PI4K2A block -2.
O=c1cc(-c2ccccc2)[nH]n1-c1ccccc1 was read as Tb PGK inh -3%, PI5P4Ka inh 0, Pin1 inh 5% and PI4K2A block -8.
`Nc1ncc(-c2cccc(-c3nn4c(=O)cc(N5CCNCC5)nc4s3)c2)cn1` gave Pin1 inh 35%.
`O=c1cc2oc3cc(O)c(O)cc3c(-c3ccccc3[N+](=O)[O-])c-2cc1O` gave Tb PGK inh inconclusive, PI5P4Ka inh -61*, Pin1 inh 44%, PI4K2A block inconclusive and Tb PFK inh -9%.
For O=c1[nH]c(=S)c2[nH]c(=S)n(-c3ccccc3)c2[nH]1 the results were Tb PGK inh 6%, PI5P4Ka inh -84*, Pin1 inh -4% and PI4K2A block 10.
For CCN1CCN(c2cccc(Nc3nn4c(=O)c5ccccc5nc4s3)c2)CC1 the results were Pin1 inh 8%.
Cc1ccc(-c2nn3c(C)nnc3s2)cc1NC(=O)c1ccc(-c2cccc(Cl)c2)o1 was read as Tb PGK inh -3%, PI5P4Ka inh -53*, Pin1 inh inconclusive, PI4K2A block -6 and Tb PFK inh -1%.
Screening COc1ccc2nc(NC(=O)c3ccoc3C)sc2c1 returned Tb PGK inh inconclusive, Pin1 inh -4%, PI4K2A block -85* and Tb PFK inh -20%.
Screening N=C1C2=C3Sc4ccccc4N3CCCC2=NN1c1cccc(S(=O)(=O)O)c1 returned Tb PGK inh -4%, PI5P4Ka inh -53*, Pin1 inh 2%, PI4K2A block -5 and Tb PFK inh 2%.
Screening CCOC(=O)C1CCCN(C(=O)CSc2ccc(Br)cc2)C1 (stereo not given) returned Tb PGK inh inactive, PI5P4Ka inh -54*, Pin1 inh 0%, PI4K2A block -2 and Tb PFK inh -2%.
OC[C@H]1O[C@@H](OCCc2ccc(O)cc2)[C@H](O)[C@@H](O)[C@H]1O was read as PI4K2A block -1.
Screening Cc1ccc(NC(=O)N2CCC(c3nc4ccc(Cl)cc4[nH]3)CC2)cc1F returned PI4K2A block -1.
`O=C(CCc1ccc(O)c(O)c1)N/N=C/c1ccc2c(c1)OCO2` gave Tb PGK inh 6%, PI5P4Ka inh -21, Pin1 inh inconclusive, PI4K2A block -2 and Tb PFK inh 4.3µM*.
`CCOC(=O)C1=C(C)N=c2s/c(=C\c3ccc(OCC(=O)O)c(OC)c3)c(=O)n2C1c1ccc(OC)cc1` (stereo not given) gave Tb PGK inh -22%, PI5P4Ka inh -61*, Pin1 inh inconclusive, PI4K2A block -15 and Tb PFK inh 5%.
CNC(=O)CN(CCN(CCN(CC(=O)[O-])CC(=O)NC)CC(=O)[O-])CC(=O)[O-].O.[Gd+3] was read as PI4K2A block 4.
For O=C(OC[C@H]1O[C@@H](OC(=O)c2cc(O)c(O)c(OC(=O)c3cc(O)c(O)c(O)c3)c2)[C@H](OC(=O)c2cc(O)c(O)c(OC(=O)c3cc(O)c(O)c(O)c3)c2)[C@@H](OC(=O)c2cc(O)c(O)c(OC(=O)c3cc(O)c(O)c(O)c3)c2)[C@@H]1OC(=O)c1cc(O)c(O)c(OC(=O)c2cc(O)c(O)c(O)c2)c1)c1cc(O)c(O)c(OC(=O)c2cc(O)c(O)c(O)c2)c1 the results were Tb PFK inh 0.095µM*.
`O=C(NCc1ccco1)C1Cc2ccccc2CN1S(=O)(=O)c1ccccc1F` (stereo not given) gave Tb PGK inh -16%, PI5P4Ka inh -61*, Pin1 inh inconclusive and PI4K2A block -18.
Screening CCOC(=O)C1=C(C)N=c2s/c(=C/c3cccc([N+](=O)[O-])c3O)c(=O)n2C1c1ccccc1 (stereo not given) returned Tb PGK inh -11%, PI5P4Ka inh -55*, PI4K2A block -5 and Tb PFK inh 4%.
For O=C(CN1C(=O)/C(=C\c2ccco2)SC1=S)Nc1ccc(O)cc1C(=O)O the results were Tb PGK inh inconclusive, PI5P4Ka inh -62*, Pin1 inh -2%, PI4K2A block -8 and Tb PFK inh -7%.
Screening CCN(CC)c1ccc(C=C2C(=O)OC3(CCCCC3)OC2=O)cc1 returned Tb PGK inh -10%, PI5P4Ka inh -1, Pin1 inh inconclusive, PI4K2A block -7 and Tb PFK inh -8%.
Screening COc1ccc(-c2cc3nc[nH]c(=O)c3s2)cc1 returned Tb PGK inh inactive, PI5P4Ka inh -12, Pin1 inh 9%, PI4K2A block -16 and Tb PFK inh 2%.
For O=C(/C=C\c1ccco1)c1ccc(NC(=O)c2ccco2)cc1 the results were Tb PGK inh -8%, PI5P4Ka inh -56*, Pin1 inh inconclusive, PI4K2A block 1 and Tb PFK inh -18%.
